Reference: PubChem BioAssay (NCATS)
Records with an inconclusive call do not appear. Activity calls are given as the source filed them. Calls come from the whole dose curve; as a rule, active = well fitted cell-killing curve with a large enough effect; inconclusive = small, poorly fitted or top-dose-only effect, or effect the other way; inactive = flat fitted curve, though single readings scatter.

Key:
Test in all cases: Primary qHTS to identify gynecologic anti-cancer compounds using libraries of approved drugs and bioactive compounds (AID 1345084); note: nearly all actives have a fitted effect of over 55% in size
[1] = test system: Hek293T; conditions: Gynecologic cancer cell panel viability, ATPlite luminescence, 48 h, control line for the selectivity index; series mostly up to 57.5 µM
How it was run: (§1)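 Luminescence from the ATPlite ATP-monitoring reagent indicates viable cell number; lower signal means cytotoxicity. Cells received compound 16 h after seeding and were exposed for 48 h across five concentrations.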

[2] = test system: JEG-3; conditions: Gynecologic cancer cell panel viability, ATPlite luminescence, 48 h; series mostly up to 57.5 µM
How it was run: as §1

[3] = test system: OV90; conditions: Gynecologic cancer cell panel viability, ATPlite luminescence, 48 h; series mostly up to 57.5 µM
How it was run: as §1

[4] = test system: PA-1; conditions: Gynecologic cancer cell panel viability, ATPlite luminescence, 48 h; series mostly up to 57.5 µM
How it was run: as §1

[5] = test system: SKOV3; conditions: Gynecologic cancer cell panel viability, ATPlite luminescence, 48 h; series mostly up to 57.5 µM
How it was run: as §1

[6] = test system: Tov-21-G; conditions: Gynecologic cancer cell panel viability, ATPlite luminescence, 48 h; series mostly up to 57.5 µM
How it was run: as §1

[7] = test system: Tov112D; conditions: Gynecologic cancer cell panel viability, ATPlite luminescence, 48 h; series mostly up to 57.5 µM
How it was run: as §1
% is set by controls: 0 for no effect and ±100 for the full control effect.

CO[C@@]12CC3[C@@H]([C@@H](O)[C@@H](OC(C)=O)C4[C@](C)(COC(C)=O)CCC[C@]34C)[C@@H](C)C1=CC(=O)O2 (stereo not given in full)
inactive: Potency [1] | Potency [2] | Potency [3] | Potency [4] | Potency [5] | Potency [6] | Potency [7]

CC1CCC2(C)C(CC(O)C(O)C23CO3)C1(C)CCC1=CC(=O)OC1O (stereo not given)
inactive: Potency [1] | Potency [2] | Potency [3] | Potency [4] | Potency [5] | Potency [6] | Potency [7]

C=C1CC/C=C(/CO)C(=O)C[C@@H]2[C@@H]1CC2(C)C
inactive: Potency [1] | Potency [2] | Potency [3] | Potency [4] | Potency [5] | Potency [6] | Potency [7]

C[C@@H]1O[C@@H](O[C@H]2[C@H](OC(C#N)c3ccc(O)cc3)O[C@H](CO)[C@@H](O)[C@@H]2O)[C@H](O)[C@H](O)[C@H]1O (stereo not given in full)
inactive: Potency [1] | Potency [2] | Potency [3] | Potency [4] | Potency [5] | Potency [6] | Potency [7]

CC1(C)C(O)CCC2(C)C1C(O)C=C1COC(=O)C12O (stereo not given)
inactive: Potency [1] | Potency [2] | Potency [3] | Potency [4] | Potency [5] | Potency [6] | Potency [7]

C=C(C(=O)O)C1CCC(C)C2CCC(=O)OC2(C)C1 (stereo not given)
inactive: Potency [1] | Potency [2] | Potency [3] | Potency [4] | Potency [5] | Potency [6] | Potency [7]

C=C1CCC2C(OC(=O)C2(O)COC(C)=O)C2C(=C)C(O)CC12 (stereo not given)
inactive: Potency [1] | Potency [2] | Potency [3] | Potency [4] | Potency [5] | Potency [6] | Potency [7]

C=C1C(OC(C)=O)C(=O)C2C(C)(C)C(OC(C)=O)CCC2(C)C1CC(OC(C)=O)/C(C)=C/COC(C)=O (stereo not given)
inactive: Potency [1] | Potency [2] | Potency [3] | Potency [4] | Potency [5] | Potency [6] | Potency [7]

c1ccc(C(OC2CCN(CCCc3nn[nH]n3)CC2)c2ccccc2)cc1
inactive: Potency [1] | Potency [2] | Potency [3] | Potency [4] | Potency [5] | Potency [6] | Potency [7]

O=C(/C=C/c1ccccc1)OCC1=CC[C@@H]2C(C(=O)O)=CO[C@@H](O[C@@H]3O[C@H](CO)[C@@H](O)[C@H](O)[C@H]3O)[C@H]12
inactive: Potency [1] | Potency [2] | Potency [3] | Potency [4] | Potency [5] | Potency [6] | Potency [7]

Cc1onc(-c2ccccc2)c1C(=O)N[C@@H]1C(=O)N2[C@@H]1SC(C)(C)[C@@H]2C(=O)O
inactive: Potency [1] | Potency [2] | Potency [3] | Potency [4] | Potency [5] | Potency [6] | Potency [7]

COc1cc2c(cc1O)C1(OC)Cc3ccc4c(c3C1N(C)CC2)OCO4 (stereo not given)
inactive: Potency [1] | Potency [2] | Potency [3] | Potency [4] | Potency [5] | Potency [6] | Potency [7]

CC1NC(=O)C(Cc2c[nH]c3ccccc23)NC1=O (stereo not given)
inactive: Potency [1] | Potency [2] | Potency [3] | Potency [4] | Potency [5] | Potency [6] | Potency [7]

O=C(O)c1n[nH]c2c1C[C@H]1C[C@@H]21
inactive: Potency [1] | Potency [2] | Potency [3] | Potency [4] | Potency [5] | Potency [6] | Potency [7]

O=C(CCO[C@@H]1O[C@H](CO)[C@@H](O)[C@H](O)[C@H]1O)c1ccc(O)cc1
inactive: Potency [1] | Potency [2] | Potency [3] | Potency [4] | Potency [5] | Potency [6] | Potency [7]

N#CC1C(=O)Nc2scc(-c3ccc(-c4ccccc4O)cc3)c2C1=O (stereo not given)
inactive: Potency [1] | Potency [2] | Potency [3] | Potency [4] | Potency [5] | Potency [6] | Potency [7]

C[C@H]1[C@H](C)CC[C@]2(C(=O)O)CC[C@]3(C)C(=CC[C@@H]4[C@@]5(C)C[C@@H](O)[C@H](O)[C@@](C)(CO)[C@@H]5CC[C@]43C)[C@H]12
inactive: Potency [1] | Potency [2] | Potency [3] | Potency [4] | Potency [5] | Potency [6] | Potency [7]

COC(=O)[C@]12C(=O)C(C)=C(O)[C@@]1(C)C(C)=CC1[C@@]34CC[C@@H](OC(C)=O)C(C)(C)C3[C@H](C[C@]12C)OC4=O (stereo not given in full)
inactive: Potency [1] | Potency [2] | Potency [3] | Potency [4] | Potency [5] | Potency [6] | Potency [7]

CC1(CCC(=O)O)C(=O)C=CC23CC4CC(OC4(C)C2O)C13 (stereo not given)
inactive: Potency [1] | Potency [2] | Potency [3] | Potency [4] | Potency [5] | Potency [6] | Potency [7]

C/C=C(\C)C(=O)O[C@@H](C)[C@H]1CC[C@]2(O)C3CCC4C[C@@H](OC5CC(OC)C(OC6CC(OC)C(OC7CC(OC)C(OC8OC(C)C(OC9OC(CO)C(O)C(O)C9O)C(OC)C8O)C(C)O7)C(C)O6)C(C)O5)CC[C@]4(C)C3[C@H](O)[C@@H](O)[C@]12C (stereo not given in full)
inactive: activity change, negative = cytotoxicity [1] 1.78% [at 6.55 µM] | activity change, negative = cytotoxicity [2] -1.08% [at 6.55 µM] | activity change, negative = cytotoxicity [3] 15.4% [at 6.55 µM] | activity change, negative = cytotoxicity [4] 3.34% [at 6.55 µM] | activity change, negative = cytotoxicity [5] -4.09% [at 6.55 µM] | activity change, negative = cytotoxicity [6] 13.7% [at 6.55 µM] | activity change, negative = cytotoxicity [7] 8.06% [at 6.55 µM]
